# A selection: hits, their analogues and other compounds. The true share with any hit is near 12%.
# PLK1 PBD inh = qHTS for Inhibitors of PLK1-PDB (polo-like kinase 1 - polo-box domain): Primary Screen. Serine/threonine-protein kinase PLK1 (Homo sapiens), P53350. Plk1 PBD binding of FITC phosphopeptide, fluorescence polarization. Potency, µM, without a hit: max response, negative = inhibition, usual class: inhibitors. 2.8% of 360,000 active. AID 720504, 2013; further: series mostly up to about 57 µM; on the % scale 0 is the no-effect control and ±100 the full control effect; nearly all actives have a fitted effect of over 65% in size
# G9a inh = qHTS Assay for Inhibitors of Histone Lysine Methyltransferase G9a; Histone-lysine N-methyltransferase EHMT2 (Homo sapiens), Q96KQ7; G9a H3K9 monomethylation, AlphaScreen, 2 h; Potency, µM (doses to about 102 µM), without a hit: top-dose activity, negative = inhibition, most hits filed as inhibitors; 8.8% of 350,000 active; further: on the % scale 0 is the no-effect control and ±100 the full control effect; nearly all actives have a fitted effect of over 75% in size
#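 Chemiluminescent proximity detection of H3K9 monomethylation, read after 10 min bead incubation in the dark. Reaction: 20 nM G9a, 500 nM biotin-H3K9 peptide, 20 uM SAM cofactor, 2 h, room temperature, following 15 min enzyme-compound preincubation.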
# JMJD2A Tudor = qHTS Assay for Inhibitors of JMJD2A-Tudor Domain; Potency, µM (series often up to 114 µM), inactives show at the top dose activity change, negative = inhibition, most hits filed as inhibitors; Lysine-specific demethylase 4A (Homo sapiens), O75164; AID 504339, 2011; 4.4% of 390,000 active; AlphaScreen JMJD2A-Tudor / H3K4me3 peptide binding; further: on the % scale 0 is the no-effect control and ±100 the full control effect; nearly all actives have a fitted effect of over 50% in size
# Sfp PPTase inh = qHTS Assay for Inhibitors of Bacillus subtilis Sfp phosphopantetheinyl transferase (PPTase); 4'-phosphopantetheinyl transferase ffp (Bacillus subtilis), Q9F4F7; Biochemical Sfp PPTase activity, qHTS; Potency, µM, for inactives: largest response in the series, negative = inhibition, actives largely listed as inhibitors; 3.5% of 310,000 active; AID 1490, 2009;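 further: the enzyme is Sfp with the accession as filed and its product quenches rhodamine fluorescence; 0% = enzyme reaction without inhibitor and -100% = no enzyme wells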
#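 Reaction rates are the 30-min fluorescence difference (ex 525, em 598 nm) in wells containing 15 nM Sfp, 5 uM rhodamine-CoA and 12.5 uM BHQ-2-YbbR at pH 7.6 with 10 mM MgCl2.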
# BAZ2B block = qHTS Assay for Inhibitors of BAZ2B; AlphaScreen BAZ2B-H3K14Ac peptide displacement; Potency, µM (highest dose often 114 µM), without a hit: top-dose activity change, negative = inhibition, hits mostly inhibitors; 4.4% of 360,000 active; further: on the % scale 0 is the no-effect control and ±100 the full control effect; nearly all actives have a fitted effect of over 60% in size
#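 Compounds, titrated to a top concentration of 110 uM, were incubated 30 min at room temperature with preformed BAZ2B/acetyl-K14 H3 peptide complex (50 nM each). Proximity signal was measured by AlphaScreen after 20 min with beads.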
# HP1b chromo inh = HTS for Inhibitors of HP1-beta Chromodomain Interactions with Methylated Histone Tails; Potency, µM (top dose mostly 114 µM), for inactives: top-dose activity change, negative = inhibition, actives largely listed as inhibitors; AlphaScreen HP1-beta / biotin-H3K9me3 peptide binding; 0.56% of 390,000 active; further: nearly all actives have a fitted effect of over 70% in size
#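 HP1-beta protein (50 nM final) preincubated 30 min at room temperature with biotinylated H3(1-18)K9me3 peptide (50 nM) in PBS pH 7.4, 0.01% Tween-20, then compound added for 30 min. AlphaScreen streptavidin donor/nickel chelate acceptor beads (10 ug/mL final), 30 min dark, luminescence read.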
# * hit, by the source's call; ? = inconclusive; / = no result given; [ ] = remark or other dose. The call rests on the fitted dose curve; in most records, active means well fitted curve in the direction sought with a large enough effect; inconclusive means small, poorly fitted or top-dose-only effect, or another doubt; inactive means no such curve, though single readings can be large; an effect the other way counts as inactive or inconclusive. Potency means the concentration at half of the fitted maximal effect.
SMILES,PLK1 PBD inh,G9a inh,JMJD2A Tudor,Sfp PPTase inh,BAZ2B block,HP1b chromo inh
CC(C)c1nnc(NC(=O)c2nc(S(=O)(=O)Cc3ccccc3F)ncc2Cl)s1,-12%,20µM*,4%,-24%,?,46%
O=C(c1ccccc1F)N1CCN(c2cccc(C(F)(F)F)c2)CC1,5%,3%[59 µM],1%,11%,9%,18%
CSc1nc2ccc(NC(=O)c3ccco3)cc2s1,-1%,-11%,-12%,25%,-5%,29%
CN1CCN(S(=O)(=O)c2cccc(C(=O)Nc3ccccc3N3CCCC3)c2)CC1,-8%,?,-13%,9%,-29%,2%
Cc1ccc(S(=O)(=O)Oc2ccc(/C=N/N=C3/NC(=O)C(CC(=O)O)S3)cc2)cc1[N+](=O)[O-] (stereo not given),-17%,16%,-20%,7%,-34%,22%
Cn1cccc1/C=N/NC(=O)Cc1cccc2ccccc12,-6%,?,?,-10%,14µM*,-12%
COC(=O)CC1C(C)(C)C(OC(C)=O)C2CC3C4CC(=O)OC(c5ccoc5)[C@]4(C)CCC3[C@@]1(C)C2=O (stereo not given in full),/,-42%[2.33 µM],/,-8%,/,/
Cc1cccc(-n2c(O)c(C=Nc3cccc(O)c3)c3ccccc3c2=O)n1,15µM*,-6%,-13%[11.4 µM],11%,-27%,-19%
O=C(CSc1nnc(COc2ccccc2)n1Cc1ccco1)c1ccc(F)cc1,-15%,28µM*,79µM*,56µM*,?,18%
O=C(O)[C@H]1Cc2ccccc2CN1S(=O)(=O)c1ccc(F)cc1,-9%,-7%,-6%,27%,-2%,31%
O=C(Nc1nnc(-c2ccco2)o1)c1ccc(N2C(=O)CCC2=O)cc1,-7%,-26%,28µM*,79µM*,18µM*,27%
Nc1nnc(SCC(=O)NNC(=O)c2ccc(Cl)cc2)s1,-16%,8.9µM*,-17%,/,-1%,23%
Nc1cc2c(cc1Cl)-c1ccc([N+](=O)[O-])cc1C2=NO,4%,/,-19%,/,/,8%
CC(=O)N1CCc2cc(S(=O)(=O)CCC(=O)Nc3ccccc3F)ccc21,24µM*,?,50µM*,5%,-23%,-19%
COc1ccc(/C=C2\SC(=S)N(CCC(=O)N(CCO)c3ccccc3)C2=O)cc1OC,-16%,2%[2.33 µM],-21%,-9%,-12%,6%
CS(=O)(=O)Nc1cccc(-c2ccc3ncnc(NC4CC4)c3c2)c1,/,-2%[0.501 µM],/,22%,/,/
CC(C)C1Cc2c(sc(NC(=S)NC(=O)c3ccccc3)c2C#N)CO1 (stereo not given),24µM*,-25%[59 µM],-18%,3%,11%,52%
COc1ccc(CCNC(=O)CN2CCCc3ccccc32)cc1OC,-5%,56µM*,-24%,2%,-45%,13%
Cc1cc(C)cc(-n2c(SCC(=O)NCc3ccc4c(c3)OCO4)nc3ccccc3c2=O)c1,-3%,31%[59 µM],-4%,-5%,6%,40%
O=C(CCCc1nc2ccccc2s1)NNC(=O)CCN1CCN(Cc2ccccc2)CC1,-20%,35µM*,-10%,15%,-22%,12%
Cn1cccc1CNC1CCCCC1,-2%,50µM*,-15%,8%,-32%,7%
CCOc1ccc(NC(=O)CCN2C(=O)C3CCCCC3C2=O)cc1OCC (stereo not given),-1%,3%[0.501 µM],-21%,/,-15%,11%
COc1ccc(NC(=O)c2ccccc2SC)cc1,-3%,45µM*,-6%,-2%,8%,37%
O=C(c1ccc(-c2ccccc2Cl)o1)N1CCN(S(=O)(=O)c2cccs2)CC1,-18%,6%[0.501 µM],-16%,/,-9%,-3%
COc1cc2c(cc1O)C(Cc1ccc(O)cc1)[N+](C)(C)CC2 (stereo not given),/,?,/,-47%,/,/
SMILES,PLK1 PBD inh,G9a inh,JMJD2A Tudor,Sfp PPTase inh,BAZ2B block,HP1b chromo inh
CN(C)c1ccc(CNc2ccc3c(c2)ncn3C(C)(C)C)cc1,-14%,22µM*,14µM*,-29%,16µM*,35µM*
COc1cc(/C=C/C(=O)OCC(=O)N2CC(C)OC(C)C2)ccc1OCC#N (stereo not given),-15%,/,/,/,/,/
Cc1cc(C)c(/C=C/c2onc(C)c2S(=O)(=O)N2CCC(C(=O)N3CCN(c4ccc(Cl)cc4)CC3)CC2)c(C)c1,/,8%[59 µM],-8%,/,-14%,18%[57 µM]
CCC1C2CN(C(C)=O)CC=C2C(C#N)=C(N)C1(C#N)C#N (stereo not given),-16%,45µM*,-6%,10%,-4%,64%
O=C(Nc1ccncc1)Nc1ccccn1,0%,-5%[12.7 µM],-4%,14%,0%,26%
CC(OC(=O)Cn1[nH]c(=O)c2ccccc2c1=O)C(=O)Nc1ccc(Cl)cn1 (stereo not given),3%,13%[59 µM],0%,/,1%,39%
CC(=O)Oc1ccc2c(=O)c(/C=N/c3cc(=O)[nH]c(=S)[nH]3)coc2c1,-17%,35µM*,-20%,-23%,-24%,20%
CCOC(=O)c1c(N)nn(C(=O)C(C)(C)C)c1-c1ccccc1,0%,?,-10%,22%,4%,43%
O=c1c2ccccc2nc2n1C(CBr)CS2 (stereo not given),?,?,-13%,-10%,-22%,14%
N#Cc1ccccc1OCc1cn(CC(=O)c2ccc(O)cc2)nn1,24µM*,/,20µM*,/,/,3%
COc1ccc(N(CC(=O)NC(C)C)S(=O)(=O)c2ccc(NC(C)=O)cc2)cc1,-14%,1.4µM*,-29%,7%,-13%,-4%
Cc1nc2scc(C)n2c(=O)c1S(=O)(=O)NCC1CCN(Cc2ccc(Cl)cc2)CC1,19µM*,23%[59 µM],-24%,20%,-14%,-4%
COc1cc(Cl)c(C)cc1NC(=O)c1ccc2c(SCC(=O)O)c3c(nc2c1)CCCC3,42µM*,-10%,?,-3%,?,-4%
CN1CCN(c2ncc3nc(-c4ccccc4)c(=O)n(-c4ccccc4)c3n2)CC1,/,-1%[12.7 µM],/,-3%,/,/
Cc1ccccc1OC(=O)CSc1nnc(-c2cccs2)o1,/,?,5%,/,-15%,44%
COc1ccccc1CNc1ncncc1-c1ccc(N(C)C)cc1,/,/,/,-6%,/,/
COC(=O)N[C@H](C[N+](=O)[O-])C(C)(C)C,/,/,/,-14%,/,/
